Screening data as filed in PubChem.
Sampled rows, rich in hits. Any-hit rate of the full collection: about 3%.
HIF-2a block: HIF-2a reporter inhibitors, primary screen, luminescence, 786-0 RCC cells; actives 0.72% (n = 360,000); inhibition, % at 18.8 µM; 786-0 RCC cells HIF-2a reporter, luciferase luminescence, overnight;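 active means inhibition of the luminescence signal of 40% or more relative to plate controls, in a single-dose primary screen at 18.75 µM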
CF NFkB inh: inhibitors of PAF-induced NF-kB signaling, primary screen, cell-based, GFP fluorescence, uHTS; inhibition, % at 5 µM; KKLEB NF-kB-GFP reporter, GFP fluorescence overnight; AID 588850, 2011; actives 0.86% (n = 360,000);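 active means at least 50% inhibition at 5 µM, scaled per plate between neutral and stimulator controls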;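 further: PAF is a Pseudomonas aeruginosa culture filtrate used as stimulus; plate controls were PAF-stimulated DMSO wells for no effect and unstimulated DMSO wells for full effect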
EBV LMP1 NFkB: EBV LMP1-driven NF-kappaB luciferase reporter inhibitors, primary screen, cell-based, luminescence, single point. actives 0.69% (n = 350,000). LMP1-induced NF-kappaB luciferase reporter cells. inhibition, % at 12.5 µM. AID 504558, 2011; in the data active means inhibition above about 41%;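 further: 0% = neutral control wells and 100% = reference inhibitor control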
KKLEB cytotox: cytotoxicity in KKLEB CF airway cells, primary screen, cytotoxicity control for CF NF-kB inhibitor project, cell-based, uHTS, fluorescence assay plates. KKLEB CF airway cells viability, ATPlite luminescence, overnight; active compounds read low; cells stimulated with P. aeruginosa culture filtrate. actives 0.36% (n = 360,000). activity change (cytotoxicity), % at 5 µM;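 active means corrected activity change at or below -50% at 5 µM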
Peg3 promoter: Peg3 promoter-driven luciferase inhibitors, primary screen, cell-based, HeLa, luciferase luminescence; HeLa PEG-Prom luciferase reporter, overnight; inhibition, % at 20 µM; actives 1.7% (n = 360,000);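 active means inhibition of at least 50% at 20 µM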
MITF TRPM1 inh: inhibitors of MITF-dependent TRPM1 promoter reporter, primary screen, cell-based, SK-MEL-5, single point, luciferase; SK-MEL-5 TRPM1 promoter luciferase, 24 h; inhibition, % at 12.5 µM; actives 0.83% (n = 330,000);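 active means mean inhibition across replicates of 60% or more, whatever share of single replicates reaches that level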
Active calls of the source: *; . = not tested or not shown.

SMILES | HIF-2a block | CF NFkB inh | EBV LMP1 NFkB | KKLEB cytotox | Peg3 promoter | MITF TRPM1 inh
Cc1ccsc1/C=C1\C(=O)NC(=S)N(C)C1=O | 26 | 31 | 6 | 6 | 90* | 70*
CC1CCN(C(CC(=O)c2ccccc2)C(=O)c2ccccc2)CC1 (stereo not given) | -143 | 40 | -12 | -14 | 105* | 3
COC(=O)C1=C(C(=O)OC)SC2(S1)C(C(=O)OC)=C(C(=O)OC)Sc1c2ssc1=O | 88* | 113* | -20 | -69* | 111* | 101*
O=C1NC(=O)N(CCc2ccc(F)cc2)C(=O)/C1=C\C=C\c1ccccc1 | 11 | 89* | -26 | -48 | 34 | 90*
NC(N)=N/N=C/c1ccc(N(c2ccccc2)c2ccccc2)cc1 | 95* | -5 | 4 | 0 | 105* | 102*
Cc1ccc(N2C(=O)NC(=O)/C(=C\C=C\c3ccco3)C2=O)cc1C | 76* | 80* | -33 | -38 | 76* | 90*
O=[N+]([O-])c1ccc(O)c([N+](=O)[O-])c1 | -8 | 23 | 3 | -13 | -2 | -6
CS(=O)(=O)c1ccc(C2=C(CNC(=O)c3cccnc3)[C@H]3CC[C@@H](C2)N3Cc2ccccc2)cc1 | 1 | 5 | -14 | -7 | -16 | .
CCn1nc(-c2ccccc2)nc2c(=O)n(C)c(=O)nc1-2 | 17 | 3 | -4 | -16 | 8 | 99*
CCCCn1nnnc1C(c1ccnc2ccccc12)N1CCC2(CC1)C(=O)NCN2c1ccccc1 (stereo not given) | 10 | -14 | . | 1 | -8 | .
N#CC1c2ccccc2C=CN1C(=O)c1ccc(N(CCCl)CCCl)cc1 (stereo not given) | 10 | -17 | 8 | 3 | 20 | .
C1CCC2S[C@H]3CCCCC3NC2C1 (stereo not given in full) | 2 | -3 | 0 | 4 | 6 | -19
COc1ccc(-n2c(/C=C/c3ccc(O)c(O)c3)nc3ccccc3c2=O)cc1 | 18 | -30 | -3 | -11 | 55* | 9
CC(C)CC(NC(=O)C1CCCCC1)C(=O)N1CCC2(CC1)OCCO2 (stereo not given) | 10 | 8 | 1 | -4 | 8 | -7
O=C1NC(=O)C(=Cc2cccc(OCCOc3ccccc3)c2)C(=O)N1 | -56 | -4 | -17 | -6 | -135 | -27
OC(c1cccc(Cl)c1)(c1cccc(Cl)c1)C1CN2CCC1CC2 (stereo not given) | 11 | 18 | 0 | -10 | 96* | -1
CCN1CCN(CC(c2ccccc2)c2ccccc2)CC1 | 11 | -17 | 9 | 19 | 16 | -3
CC(C)CCNC(=O)c1c(N)n(Cc2ccc3c(c2)OCO3)c2nc3ccccc3nc12 | -2 | 10 | -16 | -9 | 45 | -2
CCC(C)N1C(=O)/C(=C\c2ccc(N3CCCCCC3)cc2)C(=O)NC1=S (stereo not given) | -12 | -8 | -4 | 7 | 17 | -9
CC(C)c1oc(=O)cc2c1[C@@H](O)[C@H]1OC(=O)[C@@]3(C)C[C@@H](O)[C@@H](O)[C@@]2(C)C13 (stereo not given in full) | 39 | 18 | 17 | 2 | 91* | 64*
COC(=O)c1ccc(NC(=O)CSc2nc3ccc(N4C(=O)C5C6C=CC(C6)C5C4=O)cc3s2)cc1 (stereo not given) | -93 | -7 | 14 | -1 | 105* | 62*
Cc1ccc(-c2cc(-c3ccc(C)cc3)[n+](-c3ccc(C(=O)O)cc3)c(-c3ccc(C)cc3)c2)cc1 | 2 | -4 | -2 | -7 | -14 | -3
Oc1c(Cl)cccc1Cc1cc(Cl)cc(Cl)c1O | -3 | 61* | -3 | -19 | 49 | -3
C=C1C(=O)O[C@H]2[C@H]1[C@H](OC(=O)CC(=O)O[C@@H]1C[C@@H](C)[C@@H]3C=CC(=O)[C@@]3(C)[C@H]3OC(=O)C(=C)[C@H]13)C[C@@H](C)[C@H]1C=CC(=O)[C@]12C | -3 | 47 | -7 | -8 | 22 | 10
